A number with no mark means an inactive call. Inconclusive results are not listed. For some assays here: Measured potencies and affinities stand elsewhere. The source made the active and inactive calls. Unless noted, how the calls were made is not given here.

For experiment [1] the following is noted: Ebola virus entry assay, green fluorescence channel.
For experiment [2] the following is noted: Ebola virus entry assay, blue channel fluorescence.
For experiment [3] the following is noted: Ebola virus entry assay, ratio channel.
The conditions of experiment [4]: Ebola virus entry assay, green channel fluorescence.
The conditions of experiment [5]: Ebola virus entry assay, reporter ratio channel; Channel type: primary.
For experiment [6] the following is noted: Ebola virus entry assay, blue channel (ratio component).
The nature of experiment [7]: qHTS assay for measurement of the activity of small molecule inhibitors on Zika virus induced Caspase-3 activity in human iPSC derived neural progenitor cells (hNPCs) (AID 1224857; active means well fitted inhibition curve with a large enough effect; further: % of control where 0% means no effect; nearly all actives have a fitted effect of over 65% in size). The following applies: hNPCs ZIKV-induced caspase-3/7, Caspase-Glo luminescence, 6 h; series mostly up to 45.7 µM. In outline: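 Human iPSC-derived neural progenitor cells pretreated 1 hr with compounds, then infected with Zika virus (2 FFU/cell) for 6 hours at 37 C. Caspase-3/7 measured by Caspase-Glo luminescence; % inhibition calculated from induction scaled to uninfected (0%) and infected (100%) wells.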
On the technique in general: In qHTS, concentration-response curves come from the screen itself.

A short description of experiment [8]: qHTS assay for measurement of the activity of small molecule inhibitors on Zika virus induced Caspase-3 activity in human astrocytoma cells (AID 1224859; active means well fitted inhibition curve with a large enough effect;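 further: plate controls were ZIKV-infected untreated cells for no effect and uninfected cells for full effect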). The settings on record: SNB-19 ZIKV-induced caspase-3/7, luminescence, 6 h; series mostly up to 45.7 µM. In outline: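 SNB-19 astrocytoma cells, 250/well, pretreated 1 h with compounds, then Zika virus at 2 FFU/cell for 6 h at 37 C; Caspase-Glo 3/7 luminescence after 30 min; percent inhibition normalised to uninfected and infected controls.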
Wherever efficacy is given: 0% is about no effect.

Regarding `COc1ccc(OC(=O)N(CC(=O)O)Cc2ccc(OCCc3nc(-c4ccccc4)oc3C)cc2)cc1`, the efficacy in experiment [1] was -17%. Moreover, the result in experiment [2], in experiment [3], in experiment [4], in experiment [5] and in experiment [6] was inactive.
With `NC(=O)Cc1cccc(C(=O)c2ccccc2)c1N`, the efficacy in experiment [1] is 18%. Moreover, the compound was called inactive in experiment [2], in experiment [3], in experiment [4], in experiment [5] and in experiment [6].
Regarding `O=C(O)CP(=O)(O)O`, the efficacy in experiment [1] was -15.3%. In addition, the outcome in experiment [2], in experiment [3], in experiment [4], in experiment [5] and in experiment [6] was inactive.
Take `COCCc1ccc(OCC(O)CNC(C)C)cc1` (stereo not given): in experiment [1], the efficacy was -31.6%. Besides, the call in experiment [2], in experiment [3], in experiment [4], in experiment [5] and in experiment [6] was inactive.
Turning to `CC(C)(C)c1ccc(C(=O)CCCCl)cc1`, the efficacy in experiment [1] is -23.2%. Moreover, the call in experiment [2], in experiment [3], in experiment [4], in experiment [5] and in experiment [6] was inactive.
Turning to `NS(=O)(=O)c1cc2c(cc1Cl)CN(C1CCCCC1)C2=O`, in experiment [1], the efficacy was 30.3%. Also, the result in experiment [2], in experiment [3], in experiment [4], in experiment [5] and in experiment [6] was inactive.
Regarding `Cc1cn([C@H]2C[C@H](F)[C@@H](CO)O2)c(=O)[nH]c1=O`, the efficacy in experiment [1] was -14.7%. The compound was called inactive in experiment [2], in experiment [3], in experiment [4], in experiment [5] and in experiment [6].
As to `C/C(=N/NC(=O)c1ccncc1)C(=O)O`, in experiment [1], the efficacy is -27.5%. In addition, the result in experiment [2], in experiment [3], in experiment [4], in experiment [5] and in experiment [6] was inactive.
With `Cc1ncc(COP(=O)(O)O)c(C=O)c1O`, the efficacy in experiment [1] was -34.1%. Besides, the compound was called inactive in experiment [2], in experiment [3], in experiment [4], in experiment [5] and in experiment [6].
Consider `CC(O)COc1ccccc1` (stereo not given), for which, in experiment [1], the efficacy was 11.7%. Further, the outcome in experiment [2], in experiment [3], in experiment [4], in experiment [5] and in experiment [6] was inactive.
On to `O=C(O)CCNC(=O)c1ccccc1`, for which the efficacy in experiment [1] was -15.3%. Besides, the call in experiment [2], in experiment [3], in experiment [4], in experiment [5] and in experiment [6] was inactive.
Consider `CCOC(=O)c1ccc(NC(=O)CN2CCCCC2)cc1`, for which, in experiment [1], the efficacy was -17.3%. Moreover, the outcome in experiment [2], in experiment [3], in experiment [4], in experiment [5] and in experiment [6] was inactive.
Take `OC[C@H]1O[C@@H](OCCc2ccc(O)cc2)[C@H](O)[C@@H](O)[C@H]1O`: the efficacy in experiment [1] was -19%. The outcome in experiment [2], in experiment [3], in experiment [4], in experiment [5] and in experiment [6] was inactive.
On to `CC(O)Cn1cnc2c1c(=O)n(C)c(=O)n2C` (stereo not given), for which the efficacy in experiment [1] was 6.04%. The outcome in experiment [2], in experiment [3], in experiment [4], in experiment [5] and in experiment [6] was inactive.
As to `Cc1cccc(Cc2cnc[nH]2)c1C`, in experiment [1], the efficacy is -25%. The outcome in experiment [2], in experiment [3], in experiment [4], in experiment [5], in experiment [6] and in experiment [8] was inactive. For the same compound, in experiment [7], the Potency entry is “inactive”.
Take `C/C=C/c1ccc(O)c(OC)c1`: the efficacy in experiment [1] is 19%. Also, the call in experiment [2], in experiment [3], in experiment [4], in experiment [5] and in experiment [6] was inactive.
Consider `N[C@H](C(=O)O)c1ccc(O)cc1`, for which the efficacy in experiment [1] was 11.9%. The outcome in experiment [2], in experiment [3], in experiment [4], in experiment [5] and in experiment [6] was inactive.
As for `CCC1NC(=O)c2cc(S(N)(=O)=O)c(Cl)cc2N1` (stereo not given), in experiment [1], the efficacy is -10.3%. For the same compound, the outcome in experiment [2], in experiment [3], in experiment [4], in experiment [5] and in experiment [6] was inactive.
With `NCC(=O)O`, in experiment [1], the efficacy is 13.7%. For the same compound, the compound was classed as inactive in experiment [2], in experiment [3], in experiment [4], in experiment [5] and in experiment [6].
In general, AC50 refers to the midpoint of the concentration-response curve, whichever way the signal moves. For `Cn1cc(C(=O)[C@@H]2CCc3nc[nH]c3C2)c2ccccc21`, the efficacy in experiment [1] was 15.9%. Moreover, the call in experiment [2], in experiment [3], in experiment [4] and in experiment [6] was inactive. Further, the AC50 in experiment [5] is 39.8 µM (active).
With `Nc1c(NC/C=C\COc2cc(CN3CCCCC3)ccn2)c(=O)c1=O`, the efficacy in experiment [1] was -32.1%. For the same compound, the call in experiment [2], in experiment [3], in experiment [4], in experiment [5] and in experiment [6] was inactive.
As to `C[C@]12CC[C@H]3[C@@H](CCC4=CC(=O)CC[C@@]43C)[C@@H]1CC[C@@H]2C(=O)O`, in experiment [1], the efficacy is -23.5%. Moreover, the result in experiment [2], in experiment [3], in experiment [4], in experiment [5], in experiment [6] and in experiment [8] was inactive. Also, the Potency result in experiment [7] is “inactive”.
As for `CC(=O)Nc1cccc(O)c1`, in experiment [1], the efficacy is 28%. The compound was called inactive in experiment [2], in experiment [3], in experiment [4], in experiment [5] and in experiment [6].
Turning to `CCOc1ccc(C(=O)OCCN(CC)CC)cc1`, the efficacy in experiment [1] was 22.6%. In addition, the outcome in experiment [2], in experiment [3], in experiment [4], in experiment [5] and in experiment [6] was inactive.
In the case of `Cc1ccc(S(=O)(=O)NC(=O)NC2CCCC2)cc1`, the efficacy in experiment [1] was -11.6%. The outcome in experiment [2], in experiment [3], in experiment [4], in experiment [5] and in experiment [6] was inactive.
`CC(=O)[C@@]1(O)CC[C@H]2[C@@H]3CCC4=CC(=O)CC[C@]4(C)[C@H]3CC[C@@]21C`: the efficacy in experiment [1] was -9%. Also, the compound was classed as inactive in experiment [2], in experiment [3], in experiment [4], in experiment [5] and in experiment [6].
Take `N[C@H](Cc1c[nH]c2ccccc12)C(=O)O`: the efficacy in experiment [1] is 29.9%. The outcome in experiment [2], in experiment [3], in experiment [4], in experiment [5] and in experiment [6] was inactive.
Take `Nc1ccc(S(=O)(=O)Nc2nccs2)cc1`: the efficacy in experiment [1] was -14%. Moreover, the result in experiment [2], in experiment [3], in experiment [4], in experiment [5] and in experiment [6] was inactive.
Regarding `Cc1ncc([N+](=O)[O-])n1C`, the efficacy in experiment [1] is 20.2%. In addition, the result in experiment [2], in experiment [3], in experiment [4], in experiment [5] and in experiment [6] was inactive.
As to `C[C@@H](O)[C@H]1C(=O)N2C(C(=O)O)=C([C@H]3CCCO3)S[C@H]12`, the efficacy in experiment [1] is -19.1%. Also, the result in experiment [2], in experiment [3], in experiment [4], in experiment [5] and in experiment [6] was inactive.
For `CN(C(=O)c1c(O)c2ccccc2n(C)c1=O)c1ccccc1`, the efficacy in experiment [1] was -16%. For the same compound, the result in experiment [2], in experiment [3], in experiment [4], in experiment [5] and in experiment [6] was inactive.
`CCO[C@H]1O[C@@H]2OC3(C)CC[C@H]4[C@H](C)CC[C@@H]([C@H]1C)[C@@]24OO3`: in experiment [1], the efficacy was 19.2%. Also, the result in experiment [2], in experiment [3], in experiment [4], in experiment [5], in experiment [6] and in experiment [8] was inactive. For the same compound, the Potency result in experiment [7] was “inactive”.
For the compound `CCC(=O)c1ccc(O)cc1`, the efficacy in experiment [1] is -30%. The outcome in experiment [2], in experiment [3], in experiment [4], in experiment [5] and in experiment [6] was inactive.
In the case of `Cc1c(Cn2ccnc2)c2ccccc2n1CCC(=O)O`, the efficacy in experiment [1] was 14%. Besides, the compound was called inactive in experiment [2], in experiment [3], in experiment [4], in experiment [5] and in experiment [6].
Regarding `COc1cc(O)c(C(=O)c2ccccc2)cc1S(=O)(=O)O`, the efficacy in experiment [1] is 11.7%. Further, the compound was called inactive in experiment [2], in experiment [3], in experiment [4], in experiment [5] and in experiment [6].
With `OCC(O)CN1CCN(c2ccccc2)CC1` (stereo not given), the efficacy in experiment [1] was 24.6%. Moreover, the result in experiment [2], in experiment [3], in experiment [4], in experiment [5] and in experiment [6] was inactive.
As for `ClCCCN1CCN(c2cccc(Cl)c2)CC1`, in experiment [1], the efficacy was 26.2%. For the same compound, the outcome in experiment [2], in experiment [3], in experiment [4], in experiment [5], in experiment [6] and in experiment [8] was inactive. Besides, the Potency result in experiment [7] is “inactive”.

The record behind these values is PubChem BioAssay (NCATS).
